# Several values for one entry are separate records, joined by “and”; a condition that tells them apart may be missing. Equal entries are not always repeated. Inconclusive results are not listed. Entries that show only a call come without a potency. Some structures have more than one record in an assay (separate samples or runs), and their calls can disagree. Activity calls are given as the source filed them. Unless noted, the call rests on the fitted dose curve; in most records, active means well fitted curve in the direction sought with a large enough effect in the repeat runs; inconclusive means weak or mixed curves; inactive means no such curve, though single readings can be large; an effect the other way counts as inactive or inconclusive.
# Columns and labels:
# [1] = qHTS assay for small molecule agonists of the p53 signaling pathway (AID 651631; calls by dose curve; further: nearly all actives have a fitted effect of over 15% in size; further: potency means the concentration at half of the fitted maximal effect)
# Procedure, shortened: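 Read-out is beta-lactamase FRET fluorescence measured 2 h after substrate addition at room temperature, in HCT-116 cells with a p53 response element-driven reporter exposed to compounds for 16 h at 37 °C.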
# [2] = qHTS assay for small molecule agonists of the p53 signaling pathway - cell viability (AID 651633; calls by dose curve;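 further: p53RE-bla HCT reporter cells with a stable beta-lactamase p53 reporter; series mostly up to about 83 µM; nearly all actives have a fitted effect of over 30% in size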)
# Procedure, shortened: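 p53RE-bla cells, seeded at 4,000 per well and rested 5 h at 37 C/5% CO2, received compounds in DMSO for 16 h at 37 C. CellTiter-Glo was then added, and luminescence was read after 30 min at room temperature to gauge cytotoxicity.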
# [3] = qHTS assay for small molecule disruptors of the mitochondrial membrane potential - cell viability (AID 720634; calls by dose curve;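 further: human HepG2 liver cancer cells; series mostly up to about 83 µM; nearly all actives have a fitted effect of over 20% in size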)
# Procedure, shortened: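 Same-well counter-screen: following the MMP dye addition, CellTiter-Glo was added to 1 hr compound-treated HepG2 cells and luminescence read after 30 min at room temperature.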
# [4] = qHTS assay for small molecule disruptors of the mitochondrial membrane potential (AID 720635); further: potency means the concentration at half of the fitted maximal effect
# Procedure, shortened: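 HepG2 cells (2,000/well) attached overnight at 37C, then took compound for 1 hr at 37C, 5% CO2. Mito-MPS dye was added for 30 min; fluorescence was read at 490/535 nm (monomers) and 540/590 nm (aggregates).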
# [5] = qHTS assay to test for compound auto fluorescence at 590 nm (red) in HepG2 cells (AID 720674)
# Procedure, shortened: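 Compound auto-fluorescence is scored relative to Rose Bengal sodium, measured at 540/590 nm in live HepG2 cultures after 1 hr compound contact (37 C, 5% CO2).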
# [6] = qHTS assay to test for compound auto fluorescence at 535 nm (green) in HepG2 cells (AID 720675)
# [7] = qHTS assay to test for compound auto fluorescence at 460 nm (blue) in HEK293 cells (AID 720678)
# Procedure, shortened: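 HEK293, 2,000 cells/well, 10% dialyzed FBS; attach 4-5 hr 37C; pin compound or DMSO; o/n 37C/5% CO2; fluorescence 405/460 nm; triamterene-equivalent units.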
# [8] = qHTS assay to test for compound auto fluorescence at 590 nm (red) in HEK293 cells (AID 720679)
# Procedure, shortened: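 Intensity at 540nm excitation and 590nm emission is reported as Rose Bengal sodium-equivalent autofluorescence. Measurements followed overnight exposure (37C, 5% CO2) of HEK293 cells, 2,000 per well, to 23 nL compound.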
# [9] = qHTS assay to test for compound auto fluorescence at 535 nm (green) in HEK293 cells (AID 720680)
# [10] = qHTS assay to test for compound auto fluorescence at 460 nm (blue) in HEK293 cell free culture (AID 720681)
# Procedure, shortened: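 Test compounds were pinned into cell-free culture medium (DMEM with 10% FBS) and fluorescence was read directly at Ex/Em 405/460 nm. Signals were expressed as fluorescence equivalents of triamterene, with DMSO vehicle as control.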
# [11] = qHTS assay to test for compound auto fluorescence at 535 nm (green) in HEK293 cell free culture (AID 720682)
# Procedure, shortened: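 Fluorescein serves as the green reference fluorophore; each compound's intrinsic emission at 535 nm (excitation 485 nm) is reported as an equivalent amount of that dye, measured in serum-containing DMEM without cells.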
# [12] = qHTS assay to test for compound auto fluorescence at 590 nm (red) in HEK293 cell free culture (AID 720683)
# Procedure, shortened: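 Tox21 10K library compounds were pinned into cell-free DMEM with 10% FBS and fluorescence was read at excitation 540 nm. Activity is expressed as Rose Bengal sodium equivalency.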
# [13] = qHTS assay to test for compound auto fluorescence at 590 nm (red) in HepG2 cell free culture (AID 720684)
# Procedure, shortened: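 Readout: intrinsic compound fluorescence at 590 nm emission after 540 nm excitation, scaled to Rose Bengal sodium. Matrix was cell-free MEM with 10% FBS; DMSO vehicle wells served as control.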
# [14] = qHTS assay to test for compound auto fluorescence at 460 nm (blue) in HepG2 cell free culture (AID 720685)
# Procedure, shortened: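 Cell-free plates of MEM plus 10% FBS received 23 nL compound or DMSO vehicle; blue-channel (405/460 nm) intensity scored against triamterene as reference fluorophore.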
# [15] = qHTS assay to test for compound auto fluorescence at 535 nm (green) in HepG2 cell free culture (AID 720686)
# [16] = qHTS assay to test for compound auto fluorescence at 460 nm (blue) in HepG2 cells (AID 720687)
# Procedure, shortened: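 Cells (2,000/well in MEM with 10% FBS) attached overnight at 37 C, then were exposed to compound or DMSO for 1 hr at 37 C, 5% CO2. Fluorescence read at Ex/Em 405/460 nm, expressed as triamterene-equivalent signal.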
# [17] = biological target: Glucocorticoid receptor (Homo sapiens) (UniProt P04150); assay: qHTS assay to identify small molecule agonists of the glucocorticoid receptor (GR) signaling pathway (AID 720691; active means well fitted activation curve with a large enough effect in the signal ratio in the repeat runs, not every such curve was filed as active; the % refers to the signal ratio)
# Sequence of Glucocorticoid receptor (Homo sapiens) (P04150 whole entry, looked up): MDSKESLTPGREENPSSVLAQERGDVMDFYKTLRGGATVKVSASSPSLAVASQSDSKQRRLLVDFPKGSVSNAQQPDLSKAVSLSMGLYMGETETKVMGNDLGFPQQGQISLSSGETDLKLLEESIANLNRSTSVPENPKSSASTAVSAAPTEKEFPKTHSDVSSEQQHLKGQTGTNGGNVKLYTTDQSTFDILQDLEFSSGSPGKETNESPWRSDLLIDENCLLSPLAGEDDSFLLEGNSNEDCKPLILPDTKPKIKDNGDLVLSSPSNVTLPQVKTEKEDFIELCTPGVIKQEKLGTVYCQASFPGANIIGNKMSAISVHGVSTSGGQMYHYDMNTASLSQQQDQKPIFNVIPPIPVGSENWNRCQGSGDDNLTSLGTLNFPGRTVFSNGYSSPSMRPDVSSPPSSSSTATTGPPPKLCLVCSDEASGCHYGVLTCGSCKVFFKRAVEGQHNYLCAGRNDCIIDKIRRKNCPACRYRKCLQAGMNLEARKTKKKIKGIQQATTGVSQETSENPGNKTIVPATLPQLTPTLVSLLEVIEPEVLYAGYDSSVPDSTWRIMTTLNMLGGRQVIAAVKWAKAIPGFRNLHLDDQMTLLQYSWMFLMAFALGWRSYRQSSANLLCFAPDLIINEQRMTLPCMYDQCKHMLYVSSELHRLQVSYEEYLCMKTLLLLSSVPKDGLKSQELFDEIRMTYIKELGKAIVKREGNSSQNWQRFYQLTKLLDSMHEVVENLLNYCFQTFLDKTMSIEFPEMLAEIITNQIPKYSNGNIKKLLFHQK
# Procedure, shortened: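 A HeLa cervical cancer line expressing GR and a glucocorticoid response element-driven beta-lactamase gene is treated with compounds for 18 h; LiveBLAzer B/G FRET substrate is then applied and fluorescence read.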
# [18] = biological target: Glucocorticoid receptor (Homo sapiens) (UniProt P04150); assay: qHTS assay to identify small molecule antagonists of the glucocorticoid receptor (GR) signaling pathway (AID 720692; active means well fitted inhibition curve with a large enough effect in the signal ratio in the repeat runs, not every such curve was filed as active; the % refers to the signal ratio; further: potency means the concentration at half of the fitted maximal effect)
# Procedure, shortened: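 GRE-bla HeLa line, dex-stimulated (5 nM final). Compound exposure 18 h, 37 C. Beta-lactamase FRET read after 2 h RT substrate.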
# [19] = qHTS assay for small molecules that induce genotoxicity in human embryonic kidney cells expressing luciferase-tagged ATAD5 (AID 651632); further: nearly all actives have a fitted effect of over 15% in size
# Procedure, shortened: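 Test compounds were delivered by pin tool onto HEK293T reporter cells (2,000/well) expressing ATAD5 fused to luciferase. After 16 hr at 37C, 5% CO2, Amplite was added for 30 min at room temperature and luminescence was measured.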
# [20] = qHTS assay for small molecules that induce genotoxicity in human embryonic kidney cells expressing luciferase-tagged ATAD5 - cell viability (AID 651634; calls by dose curve; further: nearly all actives have a fitted effect of over 25% in size; further: potency means the concentration at half of the fitted maximal effect)
# Procedure, shortened: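 Quantitative high-throughput format. HEK293T cells expressing ATAD5 fused to luciferase were plated at 2,000 cells/well and treated 15.5 hr with compound versus DMSO. Viability was determined by fluorescent live-cell protease substrate, 30 min at 37C.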
SMILES,Potency [1],Potency [2],Potency [3],Potency [4],outcome [5],outcome [6],outcome [7],outcome [8],outcome [9],outcome [10],outcome [11],outcome [12],outcome [13],outcome [14],outcome [15],outcome [16],Potency [17],Potency [18],Potency [19],Potency [20]
NC(=S)c1c(Cl)cccc1Cl,inactive,inactive,inactive,inactive,inactive,inactive,inactive,inactive,inactive,inactive,inactive,inactive,inactive,inactive,inactive,inactive,inactive,inactive,,
OCCSSCCO,inactive,inactive,inactive,,inactive,inactive,inactive,inactive,inactive,inactive,inactive,inactive,inactive,inactive,inactive,inactive,inactive,inactive,inactive,inactive
CCOP(=S)(OCC)SCSc1cc(Cl)ccc1Cl,inactive,inactive,inactive,,inactive,inactive,inactive,inactive,inactive,inactive,inactive,inactive,inactive,,inactive,inactive,inactive,,inactive,inactive
CCCSP(=S)(OCC)Oc1ccc(SC)cc1 (stereo not drawn),inactive,inactive,,,inactive,inactive,inactive,inactive,inactive,inactive,inactive,inactive,inactive,inactive,inactive,inactive,,,inactive,inactive
CCCCCCCCn1sccc1=O,12.2 µM (active) and 25.5 µM (active),,inactive,30.7 µM (active) and 64.1 µM (active),inactive,inactive,inactive,inactive,inactive,inactive,inactive,inactive,inactive,inactive,inactive,inactive,inactive,49.1 µM (active) and 36.3 µM (active),inactive,54.6 µM (active)
O=C1c2ccccc2C(=O)N1SC(Cl)(Cl)Cl,8.51 µM (active) and 4.33 µM (active),inactive,,4.79 µM (active) and 7.7 µM (active),inactive,inactive,inactive,inactive,inactive,inactive,inactive,inactive,inactive,inactive,inactive,inactive,,,inactive,60.3 µM (active)
C[C@@H]1C[C@@H]([C@H](O)CC2CC(=O)NC(=O)C2)C(=O)[C@@H](C)C1,11.9 µM (active) and inactive,inactive,inactive,,inactive,inactive,inactive,inactive,inactive,inactive,inactive,inactive,inactive,inactive,inactive,inactive,,,,1.33 µM (active) and 271 nM (active)
CCCC[P+](CC)(CCCC)CCCC (tested in a mixture with another compound),inactive,,inactive,,inactive,inactive,inactive,inactive,inactive,inactive,inactive,inactive,inactive,inactive,inactive,inactive,,,inactive,inactive
CCOC(=O)c1cn2nc(OP(=S)(OCC)OCC)cc2nc1C,inactive,inactive,,,inactive,inactive,inactive,inactive,inactive,inactive,inactive,inactive,inactive,inactive,inactive,inactive,inactive,inactive,inactive,inactive
FC(F)OC(F)(F)C(F)Cl (stereo not drawn),inactive,inactive,inactive,inactive,inactive,inactive,inactive,inactive,inactive,inactive,inactive,inactive,inactive,inactive,inactive,inactive,inactive,inactive,,inactive
CC(C)CCCCCCCOC(=O)c1ccccc1C(=O)OCCCCCCCC(C)C,inactive,inactive,inactive,inactive,inactive,inactive,inactive,inactive,inactive,inactive,inactive,inactive,inactive,inactive,inactive,inactive,inactive,inactive,,inactive
CC(C)(C)OOC(C)(C)CCC(C)(C)OOC(C)(C)C,inactive,inactive,inactive,inactive,inactive,inactive,inactive,inactive,inactive,inactive,inactive,inactive,inactive,inactive,inactive,inactive,inactive,inactive,,inactive
C#C[C@]1(O)CC[C@H]2[C@@H]3CCC4=CC(=O)CCC4=C3C=C[C@@]21CC,inactive,inactive,,,inactive,inactive,inactive,inactive,inactive,inactive,inactive,inactive,inactive,,inactive,inactive,,379 nM (active),,inactive
O=C(O)C(Cl)(Cl)Br,inactive,inactive,inactive,,inactive,inactive,inactive,inactive,inactive,inactive,inactive,inactive,inactive,inactive,inactive,inactive,inactive,inactive,inactive,inactive
C1CS1,inactive,inactive,inactive,,inactive,inactive,inactive,inactive,inactive,inactive,inactive,inactive,inactive,,inactive,inactive,,,inactive,inactive
